Test results as given in PubChem BioAssay (Tox21).
“And” between values parts separate entries of the source, which are not always exact repeats. Identical values can stand only once. Inconclusive results are not listed. A call without a number means that no potency is given here. Where a structure was tested more than once in an assay, its records may differ in their call. The source made the active and inactive calls. Calls come from the whole dose curve; as a rule, active = well fitted cell-killing curve with a large enough effect in the repeat runs; inconclusive = weak or mixed curves, or effect the other way; inactive = flat fitted curve, though single readings scatter.

experiment: qHTS RealTime-Glo MT Cell Viability Assay in HEK293 cells - 8 hour (AID 1224887); settings: RealTime-Glo luminescence; series mostly up to 76.8 µM; activity change, negative = cytotoxicity: at the top concentration; note: nearly all actives have a fitted effect of over 50% in size; for activity change, negative = cytotoxicity: top concentration of the series differs between compounds
From the text: U.S. Tox21 Program National Center for Advancing Translational Sciences [NCATS] NIH Chemical Genomics Center [NCGC] U.S. Environmental Protection Agency [EPA] National Institutes of Environmental Health Sciences [NIEHS] National Toxicology Program [NTP] U.S. Food and Drug Administration [FDA] Tox21 Assay Overview: Measure of cell viability is critical in the cell-base assay. Analysis of cell viability is necessary for the characterization of cell responses to cytotoxic drugs and environmental stress. A RealTime-Glo MT Cell Viability Assay to monitor cell viability in real time of continues cell culture during 40 hours of compound treatment was used to screen Tox21 10K library compounds in Hek293 cells. The RealTime-Glo MT Cell Viability Assay is a nonlytic, homogeneous, bioluminescent method to measure cell viability in real time using a simple, plate-based method. The assay involves adding NanoLuc luciferase and a cell-permeant prosubstrate to cells in culture. Viable cells reduce the proprietary prosubstrate to generate a substrate for NanoLuc luciferase. This substrate diffuses from cells into the surrounding culture medium, where it is rapidly used by the NanoLuc Enzyme to produce a luminescent signal. The signal correlates with the number of viable cells, making the assay well suited for cytotoxicity studies.
Tox21 Assay Protocol Summary: The mixture of Hek293 cell suspension and reagents were dispensed at 600cells/6 ul/well in 1536-well tissue culture treated black solid bottom plates using a Multidrop dispenser. After the assay plates were incubated at a 37 C/5% CO2 incubator for 5 hours, 23 nL of compounds dissolved in DMSO, positive and negative controls was transferred to the assay plate by a pintool work station. The plates were incubated at 37 C for 40 hours. The luminescence intensity were measured at 0h, 8h, 16h, 24h, 32h and 40h time points using ViewLux plate reader during compound treatment.
Potency is the fitted concentration of half-maximal effect.

Question: For `Nc1ncn([C@@H]2O[C@H](CO)[C@@H](O)[C@H]2O)c(=O)n1`, which Potency is on record?
Answer: inactive

Question: With `c1ccc2cc(Nc3ccc(Nc4ccc5ccccc5c4)cc3)ccc2c1` as the compound, how does the Potency read?
Answer: inactive

Question: With `c1ccc2c(c1)c1cccc3ccc4cccc2c4c31` as the compound, how does the Potency read?
Answer: inactive

Question: Which Potency does the source give for `CC(C)=CCC/C(C)=C\CO` here?
Answer: inactive

Question: With `CCCCC(CC)COCC1CO1` (stereo not given) as the compound, how does the Potency read?
Answer: inactive

Question: Which Potency does the source give for `O=[N+]([O-])c1ccc2c(c1)Cc1ccccc1-2` here?
Answer: inactive

Question: Which Potency does the source give for `Nc1ccc(Nc2ccccc2)cc1` here?
Answer: 21.6 µM (active) and 21.9 µM (active)

Question: With `COc1ccccc1/C=C/C=O` as the compound, how does the Potency read?
Answer: inactive

Question: With `Cc1cc2nc3c(=O)[nH]c(=O)nc-3n(C[C@H](O)[C@H](O)[C@H](O)CO)c2cc1C` as the compound, how does the Potency read?
Answer: inactive

Question: With `OC[C@H]1O[C@@H]2O[C@H]3[C@H](O)[C@@H](O)[C@@H](O[C@H]4[C@H](O)[C@@H](O)[C@@H](O[C@H]5[C@H](O)[C@@H](O)[C@@H](O[C@H]6[C@H](O)[C@@H](O)[C@@H](O[C@H]7[C@H](O)[C@@H](O)[C@@H](O[C@H]8[C@H](O)[C@@H](O)[C@@H](O[C@H]1[C@H](O)[C@H]2O)O[C@@H]8CO)O[C@@H]7CO)O[C@@H]6CO)O[C@@H]5CO)O[C@@H]4CO)O[C@@H]3CO` as the compound, how does the Potency read?
Answer: inactive

Question: Which Potency does the source give for `CCCCOCCOCCOCCO` here?
Answer: inactive

Question: Which Potency does the source give for `COc1c(Cl)c(Cl)c(Cl)c(Cl)c1Cl` here?
Answer: inactive

Question: With `COc1cccc2c1C(=O)c1c(O)c3c(c(O)c1C2=O)C[C@@](O)(C(=O)CO)C[C@@H]3O[C@H]1C[C@H](N)[C@H](O)[C@H](C)O1` as the compound, how does the Potency read?
Answer: inactive

Question: For `CCOC(=O)C(C#N)=C(c1ccccc1)c1ccccc1`, which Potency is on record?
Answer: inactive

Question: With `CC(C)(C)NC(=O)[C@H]1CC[C@H]2[C@@H]3CC[C@H]4NC(=O)C=C[C@]4(C)[C@H]3CC[C@]12C` as the compound, how does the Potency read?
Answer: inactive

Question: With `CCCCCCCCCCCO` as the compound, how does the Potency read?
Answer: inactive

Question: Which Potency does the source give for `CN(C)C(=N)N=C(N)N` here?
Answer: inactive

Question: For `O=C(COc1ccc(Cl)cc1)N1CCN(Cc2ccc3c(c2)OCO3)CC1`, which Potency is on record?
Answer: 38.9 µM (active) and inactive

Question: Which Potency does the source give for `Cc1c(C(N)=O)cc([N+](=O)[O-])cc1[N+](=O)[O-]` here?
Answer: inactive

Question: Which Potency does the source give for `c1ccncc1` here?
Answer: inactive

Question: Which Potency does the source give for `c1ccc2c(c1)Oc1ccccc1S2` here?
Answer: inactive

Question: With `O=C(/C=C/C=C/c1ccc2c(c1)OCO2)N1CCCCC1` as the compound, how does the “activity change, negative = cytotoxicity” value read?
Answer: -28.6% (inactive)

Question: For `CCCC(=O)O`, which Potency is on record?
Answer: inactive

Question: With `CC(=O)Oc1ccccc1C(=O)Nc1ncc([N+](=O)[O-])s1` as the compound, how does the “activity change, negative = cytotoxicity” value read?
Answer: -28.8% (inactive)

Question: Which Potency does the source give for `C=C(C)C(=O)OCCOC(=O)C(=C)C` here?
Answer: inactive

Question: With `CCCCNS(=O)(=O)c1ccccc1` as the compound, how does the “activity change, negative = cytotoxicity” value read?
Answer: 0.453% (inactive)

Question: For `CC(=O)CC/C=C(\C)CCC=C(C)C`, which Potency is on record?
Answer: inactive

Question: Which Potency does the source give for `O=CCc1ccccc1` here?
Answer: inactive

Question: Which Potency does the source give for `CN(C)CCN(Cc1cccs1)c1ccccn1` here?
Answer: inactive

Question: For `COC(=O)CCC(=O)OC`, which Potency is on record?
Answer: inactive

Question: For `O=CCCCC=O`, which Potency is on record?
Answer: inactive

Question: For `Clc1nc(Cl)c(Cl)c(Cl)c1Cl`, which Potency is on record?
Answer: inactive

Question: For `COC(C)COC(C)COC(C)CO` (stereo not given), which Potency is on record?
Answer: inactive

Question: For `O=C(c1ccccc1)c1ccccc1O`, which Potency is on record?
Answer: inactive

Question: With `Cc1ncc[nH]1` as the compound, how does the Potency read?
Answer: inactive

Question: With `Cc1cccc(N(C)C(=S)Oc2ccc3ccccc3c2)c1` as the compound, how does the Potency read?
Answer: inactive

Question: Which Potency does the source give for `C/C=C/C(=O)O` here?
Answer: inactive

Question: For `C[C@]12CC[C@H]3[C@@H](CCC4=CC(=O)CC[C@@]43C)[C@@H]1CC[C@@H]2C(=O)CO`, which “activity change, negative = cytotoxicity” value is on record?
Answer: -17.9% [at 35.3 µM] (inactive)

Question: Which Potency does the source give for `O=C(Nc1ccc(Cl)cc1)Nc1ccc(Cl)c(Cl)c1` here?
Answer: inactive

Question: Which Potency does the source give for `COC(=O)C1=C(C)NC(C)=C(C(=O)OCCN(C)Cc2ccccc2)C1c1cccc([N+](=O)[O-])c1` (stereo not given) here?
Answer: 24.4 µM (active) and 19 µM (active)
